# Inconclusive results are not listed. Where a call stands in place of a potency, no number is given. Active and inactive are the calls of the source. The call rests on the fitted dose curve; in most records, active means well fitted curve in the direction sought with a large enough effect; inconclusive means small, poorly fitted or top-dose-only effect, or another doubt; inactive means no such curve, though single readings can be large; an effect the other way counts as inactive or inconclusive.
# What was measured:
# [1] = qHTS of pediatric cancer cell lines to identify multiple opportunities for drug repurposing: Primary screen for BT-12 cells (AID 1347101); further: nearly all actives have a fitted effect of over 25% in size; further: potency means the concentration at half of the fitted maximal effect
# In short: (§1)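 Cells (500-1,000/well) rested 5 h, then received compounds for 48 h; metabolically active cells were measured by CellTiter-Glo luminescence. Final concentrations spanned up to 46 µM (MIPE, 11-point) or 0.59 nM-46 µM (NPC, 8-point) in primary screens, 11-point in follow-ups.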
# [2] = qHTS of pediatric cancer cell lines to identify multiple opportunities for drug repurposing: Primary screen for Rh18 cells (AID 1347102); further: nearly all actives have a fitted effect of over 65% in size; further: potency means the concentration at half of the fitted maximal effect
# In short: (§2)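 Cells (500-1,000/well) in growth media were settled 5 h at 37 degrees C, then given compounds for 48 h. Viability was read as CellTiter-Glo luminescence. Primary runs used MIPE at 11 points (0.78 nM-46 µM) and NPC at 8 points (0.59 nM-46 µM); follow-ups used 11 points.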
# [3] = qHTS of pediatric cancer cell lines to identify multiple opportunities for drug repurposing: Primary screen for OHS-50 cells (AID 1347103); further: nearly all actives have a fitted effect of over 40% in size; further: potency means the concentration at half of the fitted maximal effect
# In short: as §1
# [4] = qHTS of pediatric cancer cell lines to identify multiple opportunities for drug repurposing: Primary screen for MG 63 (6-TG R) cells (AID 1347105); further: nearly all actives have a fitted effect of over 50% in size
# In short: (§3)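 500-1,000 cells/well; 5 h pre-incubation 37 °C/5% CO2; compound pinned; 48 h; CellTiter-Glo, 15 min RT; luminescence. MIPE 11-pt from 0.78 nM, NPC 8-pt from 0.59 nM final. Bortezomib 2.3 µM final as positive control.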
# [5] = qHTS of pediatric cancer cell lines to identify multiple opportunities for drug repurposing: Primary screen for control Hh wild type fibroblast cells (AID 1347106);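 further: series mostly up to about 46 µM; a drop in luminescence marks cytotoxicity and a rise apparent proliferation; nearly all actives have a fitted effect of over 55% in size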
# In short: as §2
# [6] = qHTS of pediatric cancer cell lines to identify multiple opportunities for drug repurposing: Primary screen for Rh30 cells (AID 1347107); further: series mostly up to about 46 µM; nearly all actives have a fitted effect of over 75% in size
# In short: as §2
# [7] = qHTS of pediatric cancer cell lines to identify multiple opportunities for drug repurposing: Primary screen for Rh41 cells (AID 1347108);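 further: series mostly up to about 46 µM; luminescence drop marks cytotoxic hits; nearly all actives have a fitted effect of over 70% in size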
# In short: as §3
# [8] = qHTS of pediatric cancer cell lines to identify multiple opportunities for drug repurposing: Confirmatory screen for NB1643 cells (AID 1347109); further: potency means the concentration at half of the fitted maximal effect; nearly all actives have a fitted effect of over 45% in size
# In short: as §2
# [9] = qHTS of pediatric cancer cell lines to identify multiple opportunities for drug repurposing: Confirmatory screen for SK-N-MC cells (AID 1347111);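 further: potency means the concentration at half of the fitted maximal effect; cells exposed to compound for 48 h before the readout; nearly all actives have a fitted effect of over 70% in size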
# In short: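 Metabolically active cells were quantified by ATP-dependent luminescence (CellTiter-Glo, 15 min at room temperature) following 48 h treatment. Cells had been plated at 500-1,000 per well and settled for 5 h beforehand.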
# [10] = qHTS of pediatric cancer cell lines to identify multiple opportunities for drug repurposing: Confirmatory screen for BT-12 cells (AID 1347112); further: potency means the concentration at half of the fitted maximal effect; nearly all actives have a fitted effect of over 55% in size
# In short: as §2
# [11] = qHTS of pediatric cancer cell lines to identify multiple opportunities for drug repurposing: Confirmatory screen for LAN-5 cells (AID 1347113); further: potency means the concentration at half of the fitted maximal effect; nearly all actives have a fitted effect of over 65% in size
# In short: as §2
# [12] = qHTS of pediatric cancer cell lines to identify multiple opportunities for drug repurposing: Confirmatory screen for DAOY cells (AID 1347114); further: potency means the concentration at half of the fitted maximal effect; nearly all actives have a fitted effect of over 65% in size
# In short: (§4)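 Viability measured as metabolically active cells via CellTiter-Glo luminescence following 48 hours of compound exposure, 11-point dilutions in confirmatory testing. 500-1,000 cells/well plated 5 hours before dosing; controls were DMSO and 2.3 µM bortezomib.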
# [13] = qHTS of pediatric cancer cell lines to identify multiple opportunities for drug repurposing: Confirmatory screen for NB-EBc1 cells (AID 1347115);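 further: potency means the concentration at half of the fitted maximal effect; cells exposed to compound for 48 h before the viability read; nearly all actives have a fitted effect of over 45% in size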
# In short: as §2
# [14] = qHTS of pediatric cancer cell lines to identify multiple opportunities for drug repurposing: Confirmatory screen for SJ-GBM2 cells (AID 1347116); further: potency means the concentration at half of the fitted maximal effect; nearly all actives have a fitted effect of over 60% in size
# In short: as §4
# [15] = qHTS of pediatric cancer cell lines to identify multiple opportunities for drug repurposing: Confirmatory screen for BT-37 cells (AID 1347117); further: potency means the concentration at half of the fitted maximal effect; nearly all actives have a fitted effect of over 55% in size
# In short: as §2
# [16] = qHTS of pediatric cancer cell lines to identify multiple opportunities for drug repurposing: Confirmatory screen for TC32 cells (AID 1347118);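 further: potency means the concentration at half of the fitted maximal effect; cells exposed to compound for 48 h before the read; nearly all actives have a fitted effect of over 65% in size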
# In short: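 Luminescent CellTiter-Glo read-out of metabolically active TC32 cells after 48 h compound exposure. Primary: MIPE 11-point, 0.78 nM–46 µM; NPC 8-point, 0.59 nM–46 µM. Confirmatory: 11-point dilutions.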
# [17] = qHTS of pediatric cancer cell lines to identify multiple opportunities for drug repurposing: Confirmatory screen for MG 63 (6-TG R) cells (AID 1347119); further: potency means the concentration at half of the fitted maximal effect; nearly all actives have a fitted effect of over 55% in size
# In short: as §2
# [18] = qHTS of pediatric cancer cell lines to identify multiple opportunities for drug repurposing: Confirmatory screen for control Hh wild type fibroblast cells (AID 1347121); further: potency means the concentration at half of the fitted maximal effect; nearly all actives have a fitted effect of over 70% in size
# In short: as §2
# [19] = qHTS of pediatric cancer cell lines to identify multiple opportunities for drug repurposing: Primary screen for RD cells (AID 1347104); further: nearly all actives have a fitted effect of over 55% in size
# In short: as §3
smiles,measurement,setting,value
CC(=O)[C@H]1CC[C@H]2[C@@H]3CC[C@H]4C[C@](C)(O)CC[C@]4(C)[C@H]3CC[C@]12C,Potency,[1],inactive
same,Potency,[2],inactive
same,Potency,[3],inactive
same,Potency,[4],inactive
same,Potency,[5],inactive
same,Potency,[6],inactive
same,Potency,[7],inactive
Cc1cccc(C)c1NC1=NCCCS1,Potency,[1],inactive
same,Potency,[2],inactive
same,Potency,[3],inactive
same,Potency,[4],inactive
same,Potency,[5],inactive
same,Potency,[6],inactive
same,Potency,[7],inactive
C[C@@H]1[C@@H](CC(C[C@H]2O[C@@H]3O[C@]4(C)CC[C@@H]5[C@H](C)CC[C@@H]([C@H]2C)[C@@]35OO4)C[S+](=O)([O-])c2ccc(COC(=O)N(C)C)cc2)O[C@@H]2O[C@]3(C)CC[C@H]4[C@H](C)CC[C@@H]1[C@@]24OO3 (some centres not stated),Potency,[1],0.344 µM (active)
same,Potency,[2],1.66 µM (active)
same,Potency,[3],0.306 µM (active)
same,Potency,[5],inactive
same,Potency,[6],inactive
same,Potency,[8],0.414 µM (active)
same,Potency,[9],0.293 µM (active)
same,Potency,[10],0.657 µM (active)
same,Potency,[11],1.04 µM (active)
same,Potency,[12],1.04 µM (active)
same,Potency,[13],0.928 µM (active)
same,Potency,[14],1.65 µM (active)
same,Potency,[15],0.233 µM (active)
same,Potency,[16],0.585 µM (active)
same,Potency,[17],2.33 µM (active)
same,Potency,[18],13.1 µM (active)
COc1ccc(C(CN(C)C)C2(O)CCCCC2)cc1 (configuration not stated),Potency,[1],inactive
same,Potency,[2],inactive
same,Potency,[3],inactive
same,Potency,[19],inactive
same,Potency,[4],inactive
same,Potency,[5],inactive
same,Potency,[6],inactive
same,Potency,[7],inactive
CCC(C(N)=O)N1CCCC1=O (configuration not stated),Potency,[1],inactive
same,Potency,[2],inactive
same,Potency,[3],inactive
same,Potency,[19],inactive
same,Potency,[4],inactive
same,Potency,[5],inactive
same,Potency,[6],inactive
same,Potency,[7],inactive
CC(C)(C)NCC(O)c1cc(Cl)c(N)c(Cl)c1 (configuration not stated),Potency,[1],inactive
same,Potency,[2],inactive
same,Potency,[3],inactive
same,Potency,[19],inactive
same,Potency,[4],inactive
same,Potency,[5],inactive
same,Potency,[6],inactive
same,Potency,[7],inactive
O=C1CC[C@@]2(O)[C@H]3Cc4ccc(O)c5c4[C@@]2(CCN3CC2CC2)[C@H]1O5,Potency,[1],inactive
same,Potency,[2],inactive
same,Potency,[3],inactive
same,Potency,[4],inactive
same,Potency,[5],inactive
same,Potency,[6],inactive
Cc1cccc(C)c1NC(=O)CN1CCCC1=O,Potency,[1],inactive
same,Potency,[2],inactive
same,Potency,[3],inactive
same,Potency,[19],inactive
same,Potency,[4],inactive
same,Potency,[5],inactive
same,Potency,[6],inactive
CCOP(=S)(OCC)Oc1cc(C)nc(C(C)C)n1,Potency,[1],inactive
same,Potency,[2],inactive
same,Potency,[3],inactive
same,Potency,[4],inactive
same,Potency,[5],inactive
same,Potency,[6],inactive
N[C@@H]1C[C@H]1c1ccccc1,Potency,[1],inactive
same,Potency,[2],inactive
same,Potency,[3],inactive
same,Potency,[4],inactive
same,Potency,[5],inactive
same,Potency,[6],inactive
CN1C(=S)CN=C(c2ccccc2)c2cc(Cl)ccc21,Potency,[1],inactive
same,Potency,[2],inactive
same,Potency,[3],inactive
same,Potency,[19],inactive
same,Potency,[5],inactive
same,Potency,[6],inactive
same,Potency,[7],inactive
CCCC(C)(COC(N)=O)COC(=O)NC(C)C (configuration not stated),Potency,[1],inactive
same,Potency,[2],inactive
same,Potency,[3],inactive
same,Potency,[4],inactive
same,Potency,[5],inactive
same,Potency,[6],inactive
